ERK AVP block = vasopressin-driven ERK pathway inhibition; HEK293-V1b, vasopressin-stimulated pERK AlphaScreen; Potency, µM (highest dose often 57.5 µM), for the others: at the top dose activity, negative = inhibition, usual class: inhibitors; 0.99% of 72,000 active; AID 995; also: potency is read from the fitted curve at half-maximal effect; % is scaled to controls: 0 for no effect and ±100 for the full control effect; nearly all actives have a fitted effect of over 55% in size
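qHTS, compounds titrated on V1b-expressing HEK293 cells. Preincubation 30 min at 37C, vasopressin 25 nM for 5 min, lysis 10 min, bead incubation 5 hr at room temperature.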
CRE-bla Fsk = modulators of forskolin-stimulated CRE signaling in CHO cells | CHO CRE-bla reporter (cAMP response element driving beta-lactamase), forskolin EC10, beta-lactamase ratio | Potency, µM (series often up to 38.2 µM), for inactives: at the highest dose activity change, negative = inhibition, most hits filed as activators | 2.5% of 71,000 active | AID 662; active = well fitted activation curve with a large enough effect in the signal ratio, with a control signal flat, not every such curve was filed as active; inconclusive = small, poorly fitted or top-dose-only effect, or effect the other way, or a change in a side signal; the % refers to the signal ratio; also: potency is read from the fitted curve at half-maximal effect; % of control where 0% means no effect
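Modulation of forskolin-driven signalling is measured in CHO cells carrying a CRE-controlled beta-lactamase reporter. Cells are stimulated with EC10 NKH 477 in the presence of titrated compound for 3 h at 37 °C, then loaded with CCF4 for 2 h at room temperature.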
HBB splicing = modulators of hemoglobin beta chain splicing; HBB splicing reporter cell assay, activation; EGFP reporter with mutant IVS2-654 intron; response scale: normalised to 500 nM splice-correcting PNA; Potency, µM (titrated, usually from 46.1 µM), for inactives: top-dose activation, usual class: activators; 0.06% of 65,000 active; AID 925; also: potency is read from the fitted curve at half-maximal effect; 0% is about no effect
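Compounds were applied for 2 days to HeLa EGFP-654 cells, 500/well in Optimem with 2% FCS. The reporter's EGFP is disrupted by mis-splicing of beta-globin intron IVS2-654. Readout: summed well GFP fluorescence from 488 nm laser scanning; reference was 500 nM antisense […] 654 PNA.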
IkB sig inh = suppresses IkB signaling in ABC-DLBCL reporter cells; AID 445; ABC-DLBCL IkBa-CBG/CBR dual luciferase ratio, 4 h; response scale: scaled: untreated 0%, proteasome inhibitor 100%; 0.04% of 110,000 active; Potency, µM (top dose mostly 57.1 µM), without a hit: at the highest dose IkBa stabilization activation; active = well fitted curve in the direction sought with a large enough effect in the signal ratio, not every such curve was filed as active; inconclusive = small, poorly fitted or top-dose-only effect, or a change in a side signal; the % refers to the signal ratio;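 also: potency is read from the fitted curve at half-maximal effect; the direction sought is a rising ratio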
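Luminescence ratio of IκBα-fused green versus native red beetle luciferase in OCI-Ly3 cells, 4 h post-doxycycline with compound; red signal alone, scaled from basal (0%) to zero light (-100%), flagged nonspecific or cytotoxic effects.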
Epigenetic mod = derepresses silenced GFP locus in mouse C127i cells. AID 597. mouse C127i GFP locus derepression, cytometry, 30 h. 0.09% of 68,000 active. Potency, µM (doses to about 46.1 µM), for inactives: top-dose GFP derepression (activation); also: % of control where 0% means no effect
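Derepression screen: silenced CMV-GFP reporter in murine C127i cells, 30 h compound incubation at 37 C, washed cells imaged by laser-scanning cytometer to enumerate GFP-expressing objects of 20 to 120 um.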
* hit, by the source's call; ? = inconclusive; nt = not tested or not shown; [ ] = dose if it differs, or a comment. This excerpt belongs to a sample that is enriched for hits. Unless noted, calls follow the shape of the dose curve; as a rule, active = well fitted curve in the direction sought with a large enough effect; inconclusive = small, poorly fitted or top-dose-only effect, or another doubt; inactive = no such curve, though single readings can be large; an effect the other way counts as inactive or inconclusive.

SMILES	ERK AVP block	CRE-bla Fsk	HBB splicing	IkB sig inh	Epigenetic mod
O=C(CC(=O)N1CCN(c2ccccn2)CC1)Nc1ccc2nc3n(c(=O)c2c1)CCCCC3	-15%	7.9µM*	1%	0%	0%
CCc1nc(C)c(C#N)c2cc(OC)c(OC)cc12	25µM*	?	-1%	-1%	-4%
COc1cccc(C(=O)CSc2nnc(-c3cc(OC)c(OC)c(OC)c3)o2)c1	7%	?	0%	1%	2%
COc1cccc(-n2c(SCC(=O)Nc3cc(C)on3)nc3c([nH]c4ccccc43)c2=O)c1	nt	4µM*	0%	8%	nt
O=C(Cn1c(=O)oc2ccccc21)NCc1ccc(Cl)cc1	nt	nt	nt	2%	nt
COc1ccccc1N1CCN(C/C=C/c2ccc(N(C)C)cc2)CC1	16µM*	-11%	-1%[9.22 µM]	0%	-2%
COc1cc(C(=O)OCn2nnc3ccccc3c2=O)cc(OC)c1OC	-21%	6.3µM*	-2%	0%	2%
CCc1ccccc1NC(=O)Nc1cc(C(=O)NCc2ccc(C)cc2)ccc1N1CCCC1	nt	nt	nt	-1%	nt
CC(NC(=O)C(=O)Nc1c2c(nn1-c1ccccc1)CSC2)c1ccccc1 (configuration not stated)	nt	nt	nt	1%	nt
Cc1occc1C(=O)Nc1nccs1	-25%	?	0%	-1%	6%
COc1cccc(Cn2c(N)c(C#N)c3nc4ccccc4nc32)c1OC	?	5µM*	7%[57.5 µM]	-1%	2%
COc1cc(Cn2c(N)c(C#N)c3nc4ccccc4nc32)cc(OC)c1	-23%	13µM*	5%[1.84 µM]	3%	6%
COc1cccc(-c2nccc(NCc3cccc(C)c3)n2)c1	-28%	4%	-1%	0%[11.4 µM]	0%[9.22 µM]
COC(=O)c1ccc(CSc2nc3c(c(=O)n2-c2ccccc2)SCC3)o1	nt	?	-1%	2%	nt
CCOC(=O)c1c(NC(=O)COC)sc(C(C)=O)c1C	-26%	13µM*	1%	0%	5%
On1onc2c3cc(-c4ccccc4)nc3ccc21	25µM*	?	4%	?	9%
O=S(=O)(NCc1cn2ccsc2n1)c1cccs1	6%	-3%	0%	1%	6%
O=c1c(-c2ccccc2)nc2cnc(N3CCOCC3)nc2n1C[C@H]1CCCO1	11%	2µM*	-1%	-2%[11.4 µM]	-2%[9.22 µM]
COc1cccc(CNC(=O)Cn2c(C)c3cnn(-c4ccccc4)c(=O)c3c2C)c1	nt	nt	nt	0%	nt
CCOC(=O)N1CCN(C(=O)c2ccc3c(=O)n(Cc4ccc(OC)cc4)c(=S)[nH]c3c2)CC1	32µM*	?	3%	?	-1%
CC(C)CN1CCCC2(CCN(C(=O)c3cnccn3)CC2)C1	10%	-4%	-1%	0%[11.4 µM]	-5%[9.22 µM]
COc1ccc(CCNC(=O)Cn2c(=O)nc(-c3ccccc3)c3ccccc32)cc1OC	nt	nt	nt	-2%	nt
COC(=O)CCCCCN1C(=O)NC(CC2CC2)C(C(=O)OCc2ccccc2)=C1C (configuration not stated)	?	3%	-2%	nt	nt
COc1ccc(/C=C/C(=O)c2cccs2)c(OC)c1	164%	nt	nt	nt	nt
CCCCCCCCCCCCCCCCOC[C@@H](COCC(F)(F)F)OP(=O)(O)OCO	nt	?	1%	-6%	0%
SMILES	ERK AVP block	CRE-bla Fsk	HBB splicing	IkB sig inh	Epigenetic mod
O=c1oc2c3c4c(cc2c2c1CCC2)OCCN4CCC3	5%	13µM*	1%	-3%	-2%
COc1ccc(Cc2nnc3n2N=C(c2cc4ccccc4o2)CS3)cc1OC	-1%	3.2µM*	0%[57.5 µM]	?	1%
O=C(Nc1ccc2nc3n(c(=O)c2c1)CCCCC3)c1ccccn1	?	13µM*	-1%	2%	0%
CC(C)CCn1c(Sc2nc3ccccc3s2)nc2c1c(=O)[nH]c(=O)n2C	-19%	10µM*	nt	1%	3%
CCC(=O)Nc1cc(-c2nn(C)c(=O)c3ccccc23)ccc1N1CCCCC1	nt	nt	nt	nt	13%[20.6 µM]
COC(=O)c1c(-c2ccc(Cl)cc2)noc1N1CCN(c2cccc(C)c2C)CC1	nt	nt	nt	0%	nt
CCC(C)Sc1nc2c(c(=O)[nH]c(=O)n2C)n1CCc1ccccc1 (configuration not stated)	?	7.9µM*	-2%	1%	0%
CC(=O)N1CCCc2cc(S(=O)(=O)N3CCC(C(=O)N(Cc4ccccc4)C(C)C)CC3)ccc21	nt	nt	nt	2%	nt
C1CCC(c2nn3c(-c4n[nH]c5c4CCC5)nnc3s2)CC1	?	13µM*	-1%[1.84 µM]	-2%	0%
Cc1nn(-c2ccccc2)c2nc(N)c(C#N)c(-c3ccc(F)cc3)c12	-8%	2µM*	-5%[0.369 µM]	?	1%
Cc1nnc(SCC(=O)Nc2sccc2C(N)=O)n1Cc1ccccc1	14%	?	0%	0%	0%
CCOC(=O)CSc1nc(-c2ccc(F)cc2)cc(C(F)(F)F)c1C#N	nt	nt	nt	1%	nt
COc1ccc(N2CCn3c2nc2c3c(=O)n(CCc3ccccc3)c(=O)n2C)c(OC)c1	-9%	-6%	1%[1.84 µM]	0%	0%
CN(C)C(=O)c1ccc(-c2nc(Nc3ccccc3)c3ccccc3n2)cc1	?	3.2µM*	0%	-6%[11.4 µM]	11%[9.22 µM]
CC(=O)N1c2ccc(S(=O)(=O)NCC3CCC(C(=O)NCCC(C)C)CC3)cc2CC1C (configuration not stated)	nt	nt	nt	0%	nt
COc1cc2oc(-c3ccccc3)cc(=O)c2cc1OC	-16%	6.3µM*	nt	-1%[11.4 µM]	-5%[9.22 µM]
CCOc1ccc(C2=Nn3cnnc3SC2)cc1	-19%	15%	-3%[57.5 µM]	-2%	0%
COc1ccccc1CNc1ncnc2ccc(-c3ccc(N(C)C)cc3)cc12	?	?	?	9%[11.4 µM]	11%[9.22 µM]
OC[C@H](S)CS	2%[11.5 µM]	-1%[7.6 µM]	2%[9.22 µM]	?	3.2µM*
Cc1c(-c2nc(N)nc(Nc3ccccc3F)n2)oc2ccccc12	-19%	4µM*	2%	?	0%
CCn1c(=O)c(C)nn2c3ccccc3nc12	-23%	13µM*	1%[0.369 µM]	0%	6%
C=CCn1c2ccccc2c2nnc(SCCCn3c(=O)[nH]c4ccccc43)nc21	13µM*	1.3µM*	-6%	?	3%
CCCCCCCC/C=C\CCCCCCCC(=O)N(CCO)CCO	-7%	10µM*	0%	2%	nt
